Data on 40 sequences can be found in the OligoGym collection.
Also: reference of the scale not given here.

For the first assay, the target named is ADRA2B. The assay can be described thus: pooled miR-30 sensor sort-seq; sequence = guide strand. To be noted: shRNA.
Regarding TACACCTCGCACCACGTGCGCC, the sensor-assay potency score (higher = more potent) was -1.33.
For the sequence TTGGCGATCAGGTAGATGCGCA, the sensor-assay potency score (higher = more potent) was -0.201.
The same measure, in the same setting: then AAGATGGTGTAGATAACAGGGT, with -0.352.
Turning to AAATCTAGCAGGTCCATCTGGC, the sensor-assay potency score (higher = more potent) was -0.198.
TAACTTGAAATAGTGATTCTGT: the sensor-assay potency score (higher = more potent) came to 0.986.
TTGAAATAGTGATTCTGTCTGC: the sensor-assay potency score (higher = more potent) was determined as 0.106.
For ATAACAGGGTTCAGTGAGCTGT, the sensor-assay potency score (higher = more potent) is -0.793.
For AAGGTGAAGCGCTTCTCCCGGG, the sensor-assay potency score (higher = more potent) is -0.311.
Consider TCGAGCGCCAGGTACACCTCGC, for which the sensor-assay potency score (higher = more potent) was -0.894.
With TAGCGTAATAACTCAGACCTTT, the sensor-assay potency score (higher = more potent) came out at 0.245.
For TAACAGGGTTCAGTGAGCTGTT, the sensor-assay potency score (higher = more potent) was -0.17.
Turning to TTGTACTCCAGCGCGCGGCTCA, the sensor-assay potency score (higher = more potent) is -0.722.
With AACGCCAATGACCACAGCCAGC, the sensor-assay potency score (higher = more potent) was -1.54.
As for TCATCTTAGACTGTTGCCGAGG, the sensor-assay potency score (higher = more potent) is -0.739.
Take TTCCAAATCTAGCAGGTCCATC: the sensor-assay potency score (higher = more potent) is -1.43.
TTCGAGTGTCCGTTGACCTCTC: the sensor-assay potency score (higher = more potent) stood at 0.0234.
Still for that read-out and setting: the same measure for TAGACAAGGATCATGATGAGGC: 0.0762; for TGTCCGTTGACCTCTCTGGCAG: -0.964; for TCCTGGTTGAGCTTGCACTGGG: -0.653.

The target of a further assay is ADRB1. The assay is described as above. To be noted: shRNA.
TGTCGATCTTCTTCACCTGCTT gave a sensor-assay potency score (higher = more potent) of 0.319.
Regarding ACGAAGTCGCAGCACTTGGGGT, the sensor-assay potency score (higher = more potent) is -1.34.
For AAGAAGGAGCCGTACTCCCAGC, the sensor-assay potency score (higher = more potent) was -1.16.
For the sequence ATGAGCAGCACGATGAGCGCCA, the sensor-assay potency score (higher = more potent) is -0.267.
Regarding TTGGGGTCGTTGTAGCAGCGGC, the sensor-assay potency score (higher = more potent) was -1.11.
With TAGAAGGAGACTACGGACGAGG, the sensor-assay potency score (higher = more potent) is -0.754.
On to TTGCGGAAGTCGGGGCTGCGGC, for which the sensor-assay potency score (higher = more potent) was -1.38.
On the same count and under the same terms, then ACACACAGGGTCTCGATGCTGG, with -0.4.
TCCACTGAGGTCCACAGCTCGC: the sensor-assay potency score (higher = more potent) was -1.74.
Same read-out and setting: then TCTTCTTCACCTGCTTCTGGGC, with -0.965; and TTGAGCGCCTTCTGCTCGCGCA, with -1.01; and ACTGAGGTCCACAGCTCGCAGA, with -1.49.
Take GACATCGTCGTCGTCGTCGTCC: the sensor-assay potency score (higher = more potent) is -1.45.
TTGAAGAAGACGAAGAGGCGGT gave a sensor-assay potency score (higher = more potent) of 0.771.
For the sequence TCGTCGTCGTCGTCGTCCGAGG, the sensor-assay potency score (higher = more potent) was -1.7.
On to TTGGTGAGCGTCTGCAGCCGCG, for which the sensor-assay potency score (higher = more potent) was -1.38.
The same measure, in the same setting: the same measure for TCGAGTCGCTGTCCGCCGCCGC: -1.38; for TTGGTGACGAAGTCGCAGCACT: -0.788.
As for TCGCTGTCCGCCGCCGCCCCGC, the sensor-assay potency score (higher = more potent) is -1.6.
Take TGTCCACTGCTGAGACAGCGGC: the sensor-assay potency score (higher = more potent) is -1.28.
Regarding ACGCACAGCACGTCCACTGAGG, the sensor-assay potency score (higher = more potent) was -1.84.
